Activity calls are given as the source filed them. How the source made its calls: active means hit-call score of the fitted dose curve at least 0.9, where 1 is the maximum; inactive means score below 0.9.

This passage reports outcome and AC50 results from PubChem BioAssay (EPA / NIEHS).

Read-out in the first test: Insulin-like growth factor-binding protein 1 (IGFBP1), IGFBP1 (gene 3484)
Nature of the test: LTEA_HepaRG_IGFBP1: Life Technologies and Expression Analysis (LTEA) Assay for Insulin-like growth factor-binding protein 1 (IGFBP1) using HepaRG (AID 2283508). The conditions noted are these: mRNA level, 48 h; actives raise or lower the signal. In short, it runs like this: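 Differentiated human HepaRG cells in serum-free induction medium were exposed in duplicate for 48 h to eight concentrations, top 100 uM with half-log dilutions, in 0.5% DMSO. Transcript levels came from qRT-PCR normalised to ACTB, GAPDH and POLR2A, fitted bidirectionally against DMSO.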
Consider `CC(C)CCCCCCc1ccc(O)cc1`, for which the call was inactive.
`N#CSCSc1nc2ccccc2s1`: the outcome was inactive.
As to `CC(=O)S[C@@H]1CC2=CC(=O)CC[C@]2(C)[C@H]2CC[C@@]3(C)[C@@H](CC[C@@]34CCC(=O)O4)[C@H]12`, the molecule was classed as inactive.
On to `O=C(c1ccc(O)cc1O)c1ccc(O)cc1O`, for which the molecule was called inactive.
Consider `CCOC(=O)COc1cc(-n2ncc(C(F)(F)F)c(C)c2=O)c(F)cc1Cl`, for which the call was inactive.
For the molecule `OB(O)O`, the molecule was called inactive.
As for `CCCCOC(=O)[C@@H](C)Oc1ccc(Oc2ccc(C(F)(F)F)cn2)cc1`, the molecule was classed as inactive.
For the molecule `CC(C)(C)[C@@H](O)[C@@H](Cc1ccc(Cl)cc1)n1cncn1`, the result was inactive.
Consider `CCCN(CCC)C(=O)SCC`, for which the outcome was inactive.
Turning to `CCCCOC(=O)C(C)Oc1ccc(Oc2ccc(C(F)(F)F)cn2)cc1` (stereo not given), the molecule was called inactive.
`O=C(O)C1(C(=O)Nc2ccc(Cl)cc2Cl)CC1`: the result was inactive.
In the case of `COC(=O)c1ccc(I)cc1S(=O)(=O)NC(=O)Nc1nc(C)nc(OC)n1`, the outcome was inactive.
By AC50 is commonly meant the concentration at which the activity in the assay is half-maximal. `C=CCOC(Cn1ccnc1)c1ccc(Cl)cc1Cl` (stereo not given): the half-maximal activity concentration (AC50) is 30 µM (active).
Regarding `C#C[C@]1(O)CC[C@H]2[C@@H]3CCC4=CC(=O)CC[C@@H]4[C@H]3CC[C@@]21CC`, the molecule was classed as inactive.
Take `C[C@]12C[C@H](O)[C@H]3[C@@H](CCC4=CC(=O)CC[C@@]43C)[C@@H]1CC[C@@H]2C(=O)CO`: the outcome was inactive.
Regarding `C#CCOC(=O)[C@@H](C)Oc1ccc(Oc2ncc(Cl)cc2F)cc1`, the result was inactive.
For `CCCCC(CC)CN1C(=O)C2C3C=CC(C3)C2C1=O` (stereo not given), the AC50 is 82.9 µM (active).
Regarding `O=C(O)c1ccccc1`, the molecule was called inactive.
Still for that read-out and setting: the result for `CCN(CC)C(=O)c1cccc(C)c1` reads “inactive”; that for `CCCN(CCC)c1c([N+](=O)[O-])cc(C(F)(F)F)c(N)c1[N+](=O)[O-]`, “inactive”.
Regarding `Cc1nn(C)c(Oc2ccccc2)c1C=NOCc1ccc(C(=O)OC(C)(C)C)cc1`, the AC50 was 9.63 µM (active).
With `CCCOC(=O)c1ccc(C(=O)OCCC)nc1`, the molecule was called inactive.
On the same count and under the same terms, next, `CCCOC(=O)NCCCN(C)C`: “inactive”.
Regarding `O=C(Nc1ccc([N+](=O)[O-])cc1Cl)c1cc(Cl)ccc1O`, the AC50 is 2.13 µM (active).
Take `CCC(C)OC(=O)N1CCCCC1CCO` (stereo not given): the molecule was called inactive.
With `S=C([S-])NCCNC(=S)[S-].[Mn+2]`, the AC50 was 0.194 µM (active).

Read-out in the next test: Interleukin 6 (IL6), IL6 (gene 3569)
Nature of the test: LTEA_HepaRG_IL6: Life Technologies and Expression Analysis (LTEA) Assay for Interleukin 6 (IL6) using HepaRG (AID 2283509). To be noted: mRNA level, 48 h; actives raise or lower the signal. In short, it runs like this: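 HepaRG cells exposed in duplicate for 48 h to eight half-log concentrations, top 100 uM, in 0.5% DMSO serum-free induction medium. mRNA measured by qRT-PCR, normalized to ACTB, GAPDH and POLR2A. Bidirectional fit versus DMSO.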
Consider `CC(C)CCCCCCc1ccc(O)cc1`, for which the molecule was classed as inactive.
The same measure, in the same setting: the result for `N#CSCSc1nc2ccccc2s1` reads “inactive”; that for `CC(=O)S[C@@H]1CC2=CC(=O)CC[C@]2(C)[C@H]2CC[C@@]3(C)[C@@H](CC[C@@]34CCC(=O)O4)[C@H]12`, “inactive”; that for `O=C(c1ccc(O)cc1O)c1ccc(O)cc1O`, “inactive”.
With `CCOC(=O)COc1cc(-n2ncc(C(F)(F)F)c(C)c2=O)c(F)cc1Cl`, the result was inactive.
Regarding `OB(O)O`, the molecule was called inactive.
On to `CCCCOC(=O)[C@@H](C)Oc1ccc(Oc2ccc(C(F)(F)F)cn2)cc1`, for which the outcome was inactive.
The same measure, in the same setting: the result for `CC(C)(C)[C@@H](O)[C@@H](Cc1ccc(Cl)cc1)n1cncn1` reads “inactive”; that for `CCCN(CCC)C(=O)SCC`, “inactive”.
As to `CCCCOC(=O)C(C)Oc1ccc(Oc2ccc(C(F)(F)F)cn2)cc1` (stereo not given), the molecule was classed as inactive.
Consider `O=C(O)C1(C(=O)Nc2ccc(Cl)cc2Cl)CC1`, for which the molecule was classed as inactive.
With `COC(=O)c1ccc(I)cc1S(=O)(=O)NC(=O)Nc1nc(C)nc(OC)n1`, the molecule was classed as inactive.
Regarding `C=CCOC(Cn1ccnc1)c1ccc(Cl)cc1Cl` (stereo not given), the half-maximal activity concentration (AC50) was 73.7 µM (active).
Take `C#C[C@]1(O)CC[C@H]2[C@@H]3CCC4=CC(=O)CC[C@@H]4[C@H]3CC[C@@]21CC`: the half-maximal activity concentration (AC50) was 0.0379 µM (active).
As for `C[C@]12C[C@H](O)[C@H]3[C@@H](CCC4=CC(=O)CC[C@@]43C)[C@@H]1CC[C@@H]2C(=O)CO`, the molecule was called inactive.
Take `C#CCOC(=O)[C@@H](C)Oc1ccc(Oc2ncc(Cl)cc2F)cc1`: the molecule was classed as inactive.
Take `CCCCC(CC)CN1C(=O)C2C3C=CC(C3)C2C1=O` (stereo not given): the half-maximal activity concentration (AC50) was 74.9 µM (active).
As for `O=C(O)c1ccccc1`, the molecule was classed as inactive.
The same measure, in the same setting: the result for `CCN(CC)C(=O)c1cccc(C)c1` reads “inactive”; that for `CCCN(CCC)c1c([N+](=O)[O-])cc(C(F)(F)F)c(N)c1[N+](=O)[O-]`, “inactive”.
As to `Cc1nn(C)c(Oc2ccccc2)c1C=NOCc1ccc(C(=O)OC(C)(C)C)cc1`, the concentration at half-maximal activity (AC50) was 5.23 µM (active).
For the molecule `COC(=O)c1ccccc1C(=O)O`, the molecule was called inactive.
The same measure, in the same setting: next, `CCCOC(=O)c1ccc(C(=O)OCCC)nc1`: “inactive”; `CCCOC(=O)NCCCN(C)C`: “inactive”.
As to `O=C(Nc1ccc([N+](=O)[O-])cc1Cl)c1cc(Cl)ccc1O`, the AC50 is 3.29 µM (active).
Regarding `CCC(C)OC(=O)N1CCCCC1CCO` (stereo not given), the outcome was inactive.
Take `S=C([S-])NCCNC(=S)[S-].[Mn+2]`: the half-maximal activity concentration (AC50) was 5.31 µM (active).

Read-out in the next test: Interleukin 6 Receptor (IL6R), IL6R (gene 3570)
Nature of the test: LTEA_HepaRG_IL6R: Life Technologies and Expression Analysis (LTEA) Assay for Interleukin 6 Receptor (IL6R) using HepaRG (AID 2283510).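 On AC50: TaqMan qRT-PCR signal normalized to ACTB GAPDH and POLR2A housekeeping genes.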 The conditions noted are these: mRNA level, 48 h; actives raise or lower the signal. Put shortly: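 Differentiated human HepaRG cells, plated 48 h then switched to serum-free induction medium, were dosed in duplicate for 48 h at eight half-log concentrations up to 100 uM in 0.5% DMSO. IL6R mRNA quantified by qRT-PCR, normalized to ACTB/GAPDH/POLR2A; bidirectional fit versus DMSO.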
`CC(C)CCCCCCc1ccc(O)cc1`: the molecule was called inactive.
Take `N#CSCSc1nc2ccccc2s1`: the half-maximal activity concentration (AC50) is 84 µM (active).
Regarding `CC(=O)S[C@@H]1CC2=CC(=O)CC[C@]2(C)[C@H]2CC[C@@]3(C)[C@@H](CC[C@@]34CCC(=O)O4)[C@H]12`, the half-maximal activity concentration (AC50) is 63.3 µM (active).
With `O=C(c1ccc(O)cc1O)c1ccc(O)cc1O`, the outcome was inactive.
Take `CCOC(=O)COc1cc(-n2ncc(C(F)(F)F)c(C)c2=O)c(F)cc1Cl`: the outcome was inactive.
Take `OB(O)O`: the molecule was called inactive.
As to `CCCCOC(=O)[C@@H](C)Oc1ccc(Oc2ccc(C(F)(F)F)cn2)cc1`, the molecule was classed as inactive.
`CC(C)(C)[C@@H](O)[C@@H](Cc1ccc(Cl)cc1)n1cncn1`: the outcome was inactive.
Same read-out and setting: next, `CCCN(CCC)C(=O)SCC`: “inactive”; `CCCCOC(=O)C(C)Oc1ccc(Oc2ccc(C(F)(F)F)cn2)cc1` (stereo not given): “inactive”; `O=C(O)C1(C(=O)Nc2ccc(Cl)cc2Cl)CC1`: “inactive”.
Same read-out and setting: the result for `COC(=O)c1ccc(I)cc1S(=O)(=O)NC(=O)Nc1nc(C)nc(OC)n1` reads “inactive”.
On to `C=CCOC(Cn1ccnc1)c1ccc(Cl)cc1Cl` (stereo not given), for which the AC50 is 12.7 µM (active).
Consider `C#C[C@]1(O)CC[C@H]2[C@@H]3CCC4=CC(=O)CC[C@@H]4[C@H]3CC[C@@]21CC`, for which the molecule was called inactive.
`C[C@]12C[C@H](O)[C@H]3[C@@H](CCC4=CC(=O)CC[C@@]43C)[C@@H]1CC[C@@H]2C(=O)CO`: the molecule was classed as inactive.
As for `C#CCOC(=O)[C@@H](C)Oc1ccc(Oc2ncc(Cl)cc2F)cc1`, the molecule was classed as inactive.
On to `CCCCC(CC)CN1C(=O)C2C3C=CC(C3)C2C1=O` (stereo not given), for which the outcome was inactive.
Still for that read-out and setting: the result for `O=C(O)c1ccccc1` reads “inactive”; that for `CCN(CC)C(=O)c1cccc(C)c1`, “inactive”.
Still for that read-out and setting: the result for `CCCN(CCC)c1c([N+](=O)[O-])cc(C(F)(F)F)c(N)c1[N+](=O)[O-]` reads “inactive”.
Regarding `Cc1nn(C)c(Oc2ccccc2)c1C=NOCc1ccc(C(=O)OC(C)(C)C)cc1`, the AC50 was 1.28 µM (active).
With `COC(=O)c1ccccc1C(=O)O`, the molecule was classed as inactive.
On to `CCCOC(=O)c1ccc(C(=O)OCCC)nc1`, for which the result was inactive.
For the molecule `CCCOC(=O)NCCCN(C)C`, the molecule was classed as inactive.
Take `O=C(Nc1ccc([N+](=O)[O-])cc1Cl)c1cc(Cl)ccc1O`: the concentration at half-maximal activity (AC50) is 2.13 µM (active).
With `CCC(C)OC(=O)N1CCCCC1CCO` (stereo not given), the molecule was classed as inactive.
Turning to `S=C([S-])NCCNC(=S)[S-].[Mn+2]`, the concentration at half-maximal activity (AC50) was 3.93 µM (active).
